The values that follow come from PubChem BioAssay (NCI).

What all share (test): NCI-60 one-dose screen, 48 h (100 = growth as untreated, 0 = no growth, -100 = all killed)
Settings in all cases: 10 µM unless noted

Assay [1] relates to HCT-15 colon.
Assay [2] deals with HT29 colon.
For assay [3], the system named is SNB-75 CNS.
Assay [4] relates to SNB-19 CNS.
The test system of assay [5] is U251 CNS.
Assay [6] has as its system SK-MEL-5 melanoma.
Assay [7] deals with UACC-62 melanoma.
Assay [8] relates to LOX IMVI melanoma.
The test system of assay [9] is SK-MEL-28 melanoma.

Compounds without any hit were thinned out: in the full panel of roughly 83,000, 20% have a hit.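 Testing used 96-well plates and a 48-hour single-concentration exposure. Example: -40 means 40% of the starting cells died.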 Unmarked numbers belong to inactive results. The source made the active and inactive calls. How the source made its calls: active means growth percent below 10; inactive means the rest.

Regarding `C(=N/Nc1ncc(-c2cc3cc(-c4ccccc4)ccc3o2)s1)/c1cccs1`, the growth in assay [1] is 99.2%; in assay [2], 99.6%; in [3], 100%; in assay [4], 99.3%; in assay [5] it was 99.5%; in [6], 96.8%. The growth in assay [7] is 90.7%; in [8] it was 98.7%; in [9], 96.1%.

Take `CCOc1cc2c(cc1OCC)C(c1cc(OC)c(O)cc1Cl)NCC2` (stereo not given): the growth in assay [1] is 86.9%; in assay [2], 56.9%; in [3], 82.2%; in [4], 103%; in assay [5], 84.1%; in assay [6], 88.6%. Besides, the growth in [7] was 99.8%; in assay [8], 89.6%; in assay [9], 99.9%.

For `O=C1Nc2ccc(Br)cc2C12Oc1ccccc1C1CC(c3ccc(F)cc3)=NN12` (stereo not given), the growth is 79.9% in assay [1]; 93.7% in [2]; 86% in assay [3]; 90.6% in assay [4]; 90.9% in assay [5]; 93.3% in assay [6]. The growth was 84.6% in [7], 91.9% in assay [8] and 105% in [9].

Turning to `COc1ccc(S(=O)(=O)N2CC3(COC3)C2)cc1NC(=O)c1[nH]c(C)c2c1CCCCC2=O`, the growth in [1] is 70.1%; in assay [2], 19.2%; in assay [3] it was 19.4%; in assay [4], 54.9%; in [5], 62.8%; in [6] it was 46.5%. Also, the results for the growth in [7], in [8] and in [9] were 23.4%, 17.3% and 73.7%, respectively.

As for `Cc1ccc(OC(=O)c2ccc(Cl)cc2)cc1`, the growth was 102% in assay [1]; 89.2% in assay [2]; 77.1% in [3]; 103% in assay [4]; 102% in assay [5]; 103% in assay [6]. The figures for the growth in [7], in assay [8] and in [9] were 94.7%, 99.3% and 106%, respectively.

For `CCOc1nc(-c2ccccc2)cc2c(O)c(C(=O)O)[nH]c(=O)c12`, the growth in [1] was 106%; in assay [2] it was 104%; in assay [3], 81.3%; in assay [4], 94.3%; in [5], 104%; in assay [6], 90.6%. For the same molecule, the growth in [7] was 110%; in assay [8], 95.2%; in assay [9], 138%.

As for `Fc1ccc2[nH]cc(SSc3c[nH]c4ccc(F)cc34)c2c1`, the growth in [1] was 25.8%; in assay [2] it was 39.2%; in [3], 64.1%; in [4] it was 41.1%; in [5] it was 13.8%; in assay [6], 70%. Moreover, the results for the growth in assay [7], in assay [8] and in assay [9] were 63.8%, 25.5% and 75.6%, respectively.

As to `C=CCSSc1ncnc2c1ncn2C1OC(CO)C(O)C1O` (stereo not given), the growth in [1] is 47.9%; in assay [2], 28.6%; in [3] it was 39.7%; in assay [4], 88.1%; in assay [5], 80%; in assay [6], 61.1%. Further, the growth was 18.4% in assay [7], 8.74% (active) in assay [8] and 109% in assay [9].

As to `CC(C)(C)N1CCC1CN` (stereo not given), the growth in [1] is 126%; in assay [2] it was 111%; in assay [3] it was 87.4%; in [4] it was 101%; in assay [5] it was 117%; in [6] it was 136%. Further, the results for the growth in assay [7], in assay [8] and in [9] were 112%, 109% and 105%, respectively.

`Cn1c(NCCc2ccc(O)c(O)c2)nc2c1c(=O)n(Cc1ccc(Br)cc1)c(=O)n2C`: the growth is 42.7% in assay [1]; 96.8% in [2]; 74.6% in assay [3]; 79.8% in assay [4]; 82.8% in assay [5]; 57.6% in [6]. The values for the growth in assay [7], in assay [8] and in assay [9] were 82%, 87.9% and 82.6%, respectively.

Turning to `CN(C)CCN1C(=O)c2cccc3c(N)ccc(c23)C1=O`, the growth was 23.2% in assay [1]; 13.5% in [2]; 56.9% in [3]; 27.3% in assay [4]; 22.5% in [5]; -21.8% (active) in assay [6]. Also, the growth was 33.1% in assay [7], 5.28% (active) in [8] and 71.2% in assay [9].

`O=[N+]([O-])c1cnc(N2CCN(CC3CC3)CC2)nc1N1CCN(CC2CC2)CC1`: the growth in assay [1] was 96%; in [2], 87%; in assay [3], 81%; in assay [4], 100%; in [5] it was 98.4%; in [6], 99.5%. Besides, the values for the growth in assay [7], in [8] and in assay [9] were 110%, 99.6% and 91.3%, respectively.

`Cn1ccnc1C(=O)/C=C/c1ccccc1`: the growth in [1] is 20.4%; in assay [2], 1.12% (active); in assay [3], 12.9%; in [4], 42.2%; in [5], 25%; in assay [6], 15%. For the same molecule, the growth was 43.1% in [7], 18.3% in [8] and 30.1% in assay [9].

As for `C#CCOc1ccc2ncnc(NCc3cccc(NC(=O)CCl)c3)c2c1`, the growth in [1] was 22.6% [8.25 µM]; in [2], 19.9% [8.25 µM]; in assay [3], 55.7% [8.25 µM]; in [4] it was 37.8% [8.25 µM]; in assay [5], -19.2% [8.25 µM] (active); in assay [6] it was 23.8% [8.25 µM]. Further, the values for the growth in assay [7], in [8] and in assay [9] were 31.8% [8.25 µM], 46.7% [8.25 µM] and 58.1% [8.25 µM], respectively.

Consider `O=C1/C(=C/c2ccc(Cl)cc2)SC(=S)N1CCc1ccc(O)cc1`, for which the growth in assay [1] was 99.7%; in [2] it was 117%; in assay [3], 71.4%; in [4] it was 98.9%; in assay [5] it was 101%; in [6], 97.1%. Further, the figures for the growth in [7], in [8] and in assay [9] were 78.5%, 65.1% and 101%, respectively.
